# In PubChem BioAssay:
# Values joined by “and” are separate entries in the source; they are usually repeats but may differ in a detail not shown here. Identical values can stand only once. Active and inactive are the calls of the source.
# Columns and labels:
# [1] = system: Plasmodium falciparum Sir2 (PF13_0152, Sir2A); assay: pfSir2 binders on small-molecule microarrays, primary screen, biochemical, small-molecule microarray, 635 nm fluorescence (AID 1098); details: small-molecule microarray binding, fluorescence 635 nm; higher = more signal;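 note: score merges spot fluorescence intensity with its signal-to-noise ratio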
# [2] = small-molecule microarray binders of probe aDKK1, primary screen, biochemical, biotinylated probe, 635/667 nm fluorescence (AID 1099); details: higher = more signal;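 note: score merges 667nm spot fluorescence with signal to noise across triplicate slides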
# [3] = small-molecule microarray binders of probe aCHRDL2, primary screen, biochemical, biotinylated probe, 635/667 nm fluorescence (AID 1100); details: higher = more signal
# [4] = splicing luciferase reporter signal modulators, primary screen, spliceosome inhibition project, cell-based, HEK293, splice +/- reporter (AID 1101); details: luminescence, 24 h, higher = more signal, called active from +8 up or from −8 down;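 note: HEK293 cells carrying a splicing-competent luciferase reporter gene; test concentration not given here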
# [5] = molecular target: Fibroblast growth factor 10 (Homo sapiens) (UniProt O15520); assay: FGF10 binders on small-molecule microarrays, primary screen, biochemical, small-molecule microarray, 635 nm fluorescence (AID 1102); details: FGF10 binding, fluorescence 635 nm, higher = more signal
# Fibroblast growth factor 10 (Homo sapiens), sequence (O15520 whole entry, looked up): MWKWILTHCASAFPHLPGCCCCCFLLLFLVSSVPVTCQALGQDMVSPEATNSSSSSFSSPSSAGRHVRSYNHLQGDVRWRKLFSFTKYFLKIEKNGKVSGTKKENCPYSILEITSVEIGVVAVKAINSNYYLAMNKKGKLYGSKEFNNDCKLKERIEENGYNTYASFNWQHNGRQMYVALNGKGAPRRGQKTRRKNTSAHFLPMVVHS
# [6] = system: glycogen synthase kinase-3 (GSK3A per assay name; protocol says GSK3B); assay: GSK3 binders on small-molecule microarrays, primary screen, biochemical, small-molecule microarray, 635 nm fluorescence, GSK3A (AID 1103); details: small-molecule microarray binding, fluorescence 635 nm; higher = more signal; note: the record names both GSK3A and GSK3B
# [7] = molecular target: Epidermal growth factor receptor (Homo sapiens) (UniProt P00533); assay: EGFR binders on small-molecule microarrays, primary screen, biochemical, small-molecule microarray, 635 nm fluorescence (AID 1104); details: EGFR binding, higher = more signal;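 note: score merges 667 nm emission intensity with spot signal to noise over triplicate slides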
# Epidermal growth factor receptor (Homo sapiens), sequence (P00533 whole entry, looked up): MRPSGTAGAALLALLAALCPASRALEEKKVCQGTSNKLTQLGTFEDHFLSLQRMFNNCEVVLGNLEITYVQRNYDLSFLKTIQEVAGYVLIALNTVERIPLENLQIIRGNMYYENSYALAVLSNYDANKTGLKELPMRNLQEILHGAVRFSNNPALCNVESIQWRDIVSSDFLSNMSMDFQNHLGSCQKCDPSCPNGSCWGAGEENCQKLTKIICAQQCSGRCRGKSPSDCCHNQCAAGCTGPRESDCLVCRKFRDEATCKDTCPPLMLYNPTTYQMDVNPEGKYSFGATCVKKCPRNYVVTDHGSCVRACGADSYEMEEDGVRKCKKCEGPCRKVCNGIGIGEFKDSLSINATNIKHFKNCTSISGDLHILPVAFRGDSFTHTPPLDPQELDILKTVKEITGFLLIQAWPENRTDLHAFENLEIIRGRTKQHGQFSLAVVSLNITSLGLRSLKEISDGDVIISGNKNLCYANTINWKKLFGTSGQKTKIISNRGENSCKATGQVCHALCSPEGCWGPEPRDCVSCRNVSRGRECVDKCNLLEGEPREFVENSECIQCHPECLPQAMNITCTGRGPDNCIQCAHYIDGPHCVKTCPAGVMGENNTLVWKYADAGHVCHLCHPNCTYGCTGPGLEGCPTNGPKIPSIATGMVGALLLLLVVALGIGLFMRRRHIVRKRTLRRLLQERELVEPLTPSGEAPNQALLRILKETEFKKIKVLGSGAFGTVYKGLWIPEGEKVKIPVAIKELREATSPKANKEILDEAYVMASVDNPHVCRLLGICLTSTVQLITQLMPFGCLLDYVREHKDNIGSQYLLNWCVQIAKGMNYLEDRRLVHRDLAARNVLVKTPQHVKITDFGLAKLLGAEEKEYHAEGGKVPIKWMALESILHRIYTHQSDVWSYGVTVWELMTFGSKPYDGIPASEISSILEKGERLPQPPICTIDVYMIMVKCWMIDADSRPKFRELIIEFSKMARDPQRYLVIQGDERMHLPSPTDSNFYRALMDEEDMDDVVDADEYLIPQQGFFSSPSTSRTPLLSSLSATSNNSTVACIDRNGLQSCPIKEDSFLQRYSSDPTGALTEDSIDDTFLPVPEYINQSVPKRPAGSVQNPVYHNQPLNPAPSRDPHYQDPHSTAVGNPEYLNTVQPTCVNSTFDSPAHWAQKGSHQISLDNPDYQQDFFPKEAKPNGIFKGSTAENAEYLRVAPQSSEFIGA
# [8] = molecular target: Follistatin-related protein 3 (Homo sapiens) (UniProt O95633); assay: FSTL3 binders on small-molecule microarrays, primary screen, biochemical, small-molecule microarray, 635 nm fluorescence (AID 1105); details: FSTL3 binding, higher = more signal;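 note: score merges emission near 667 nm and signal to noise per printed spot across three slides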
# Follistatin-related protein 3 (Homo sapiens), sequence (O95633 whole entry, looked up): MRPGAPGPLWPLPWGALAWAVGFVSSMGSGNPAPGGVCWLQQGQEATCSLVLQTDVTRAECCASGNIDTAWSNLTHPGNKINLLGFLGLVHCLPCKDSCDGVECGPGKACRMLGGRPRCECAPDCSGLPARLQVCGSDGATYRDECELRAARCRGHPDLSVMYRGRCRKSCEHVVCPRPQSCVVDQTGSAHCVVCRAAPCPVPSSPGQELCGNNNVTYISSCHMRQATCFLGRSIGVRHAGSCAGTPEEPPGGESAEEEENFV
# [9] = molecular target: Dickkopf-related protein 1 (Homo sapiens) (UniProt O94907); assay: DKK1 binders on small-molecule microarrays, primary screen, biochemical, small-molecule microarray, 635 nm fluorescence scan (AID 1106); details: DKK1 binding, higher = more signal;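 note: score merges emission near 667 nm with signal to noise over three replicate slides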
# Dickkopf-related protein 1 (Homo sapiens), sequence (O94907 whole entry, looked up): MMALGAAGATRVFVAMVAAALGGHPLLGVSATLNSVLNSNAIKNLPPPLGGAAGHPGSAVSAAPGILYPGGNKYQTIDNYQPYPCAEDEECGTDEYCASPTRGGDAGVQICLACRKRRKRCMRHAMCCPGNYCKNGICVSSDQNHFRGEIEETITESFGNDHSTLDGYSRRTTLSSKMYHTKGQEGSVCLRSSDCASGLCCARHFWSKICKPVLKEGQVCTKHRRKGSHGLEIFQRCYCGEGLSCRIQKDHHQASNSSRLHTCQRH
# [10] = system: Inhibin beta A chain (activin A); assay: INHBA (activin A) binders on microarrays, primary screen, biochemical, small-molecule microarray, 635 nm fluorescence scan (AID 1107); details: small-molecule microarray binding, higher = more signal;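 note: mouse activin A protein probed at 4.33 µg/mL on printed slides; score merges bound-protein fluorescence near 667 nm with spot signal-to-noise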
# [11] = system: Human papillomavirus type 1a protein E7 (residues 44-93); assay: HPV1a E7 fragment binders on microarrays, primary screen, biochemical, small-molecule microarray, residues 44-93, 635 nm fluorescence (AID 1108); details: small-molecule microarray binding, fluorescence 635 nm; higher = more signal;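 note: E7 fragment applied at 1 µg/mL in TBST for 1 h at 4 C; score combines spot fluorescence with its signal to noise ratio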
# [12] = modulators of HCV replicon luciferase signal, primary screen, HCV replication inhibitor project, Huh7 cells, luciferase reporter (AID 1109); details: 48 h, higher = more signal;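 note: huh7 hepatoma cells harbouring a luciferase neomycin HCV replicon reporter; luciferase luminescence as measure of HCV replicon replication; test concentration not given here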
# [13] = molecular target: Left-right determination factor 2 (Homo sapiens) (UniProt O00292); assay: LEFTY2 binders on small-molecule microarrays, primary screen, biochemical, small-molecule microarray, 635 nm fluorescence scan (AID 1110); details: LEFTY2 binding, higher = more signal
# Left-right determination factor 2 (Homo sapiens), sequence (O00292 whole entry, looked up): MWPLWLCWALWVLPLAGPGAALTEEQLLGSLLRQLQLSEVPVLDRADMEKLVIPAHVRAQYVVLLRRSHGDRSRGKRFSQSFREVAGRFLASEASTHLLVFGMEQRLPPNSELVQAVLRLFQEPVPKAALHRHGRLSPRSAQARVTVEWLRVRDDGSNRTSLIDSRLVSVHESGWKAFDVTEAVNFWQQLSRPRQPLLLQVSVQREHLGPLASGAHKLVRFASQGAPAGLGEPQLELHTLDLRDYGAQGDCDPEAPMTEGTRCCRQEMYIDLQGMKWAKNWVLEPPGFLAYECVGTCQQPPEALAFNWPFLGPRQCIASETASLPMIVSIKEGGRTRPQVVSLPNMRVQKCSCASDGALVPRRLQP
# [14] = molecular target: Calmodulin-1 (Homo sapiens) (UniProt P0DP23); assay: CALM1 binders on microarrays, EGTA buffer, profiling panel, biochemical, small-molecule microarray, Cy5-labelled CALM1 (AID 1111); details: Cy5-CALM1 binding fluorescence, higher = more signal;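 note: labelled calmodulin applied in Tris saline Tween buffer holding calcium plus EGTA and DTT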
# [15] = molecular target: Calmodulin-1 (Homo sapiens) (UniProt P0DP23); assay: calcium-bound CALM1 binders on microarrays, profiling panel, artefact control for SMM control-protein annotation, biochemical, small-molecule microarray, Cy5-labelled CALM1, plus calcium (AID 1112); details: Cy5-CALM1 binding fluorescence, higher = more signal;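 note: score merges spot fluorescence with signal to noise from triplicate slides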
# [16] = small-molecule microarray binders of probe aWnt5a, primary screen, biochemical, biotinylated probe, 635/667 nm fluorescence (AID 1113); details: higher = more signal;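 note: score merges 667 nm fluorescence intensity with signal-to-noise per printed feature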
# [17] = small-molecule microarray binders of probe aShh, primary screen, biochemical, biotinylated probe, 635/667 nm fluorescence (AID 1114); details: higher = more signal;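 note: probe is biotin-labelled aShh protein from a stem cell growth factor screen; measures binding of labelled protein to compounds printed on the slide; score merges feature fluorescence at 667 nm with signal-to-noise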
# [18] = small-molecule microarray binders of probe aNog, primary screen, biochemical, biotinylated probe, 635/667 nm fluorescence (AID 1115); details: higher = more signal;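 note: probe is biotinylated aNog protein used at 0.15 µg/mL for 1 h at 4 C; z-score combines 667 nm fluorescence of each spot with its signal to noise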
# [19] = molecular target: Torsin-1A-interacting protein 1 (Homo sapiens) (UniProt Q5JTV8); assay: LAP1 binders from COS7 cell lysate, primary screen, small-molecule microarray, 635/667 nm fluorescence (AID 1116); details: COS7-hLAP1 lysate binding, 635 nm fluorescence, higher = more signal
# Torsin-1A-interacting protein 1 (Homo sapiens), sequence (Q5JTV8 whole entry, looked up): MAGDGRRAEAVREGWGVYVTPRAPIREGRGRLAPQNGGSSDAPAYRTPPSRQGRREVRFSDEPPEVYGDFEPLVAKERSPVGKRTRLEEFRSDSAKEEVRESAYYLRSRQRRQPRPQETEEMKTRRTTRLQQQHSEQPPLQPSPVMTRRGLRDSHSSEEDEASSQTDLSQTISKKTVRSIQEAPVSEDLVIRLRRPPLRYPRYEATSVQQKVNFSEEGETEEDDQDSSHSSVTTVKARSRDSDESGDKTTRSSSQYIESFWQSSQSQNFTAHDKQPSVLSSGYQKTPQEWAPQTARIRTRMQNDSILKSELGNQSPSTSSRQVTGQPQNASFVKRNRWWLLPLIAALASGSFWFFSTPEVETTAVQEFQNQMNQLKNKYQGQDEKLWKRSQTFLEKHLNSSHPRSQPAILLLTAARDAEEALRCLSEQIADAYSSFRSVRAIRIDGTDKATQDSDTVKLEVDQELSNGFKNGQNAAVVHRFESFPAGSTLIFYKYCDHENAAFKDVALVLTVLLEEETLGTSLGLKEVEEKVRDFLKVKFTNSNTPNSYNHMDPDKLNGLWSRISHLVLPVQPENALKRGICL
# [20] = molecular target: Alpha-bungarotoxin (Bungarus multicinctus) (UniProt P60615); assay: alpha-bungarotoxin binders on microarray, profiling panel, artefact control for SMM control protein annotation, biochemical, small-molecule microarray, Alexa647 label, 635/667 nm fluorescence (AID 1117); details: alpha-BTX-A647 binding fluorescence, higher = more signal
# Alpha-bungarotoxin (Bungarus multicinctus), sequence (P60615 whole entry, looked up): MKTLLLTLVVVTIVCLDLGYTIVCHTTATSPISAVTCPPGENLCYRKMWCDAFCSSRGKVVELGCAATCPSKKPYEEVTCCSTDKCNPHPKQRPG
Structure (SMILES),composite z-score [1],composite z-score [2],composite z-score [3],z-score [4],composite z-score [5],composite z-score [6],composite z-score [7],composite z-score [8],composite z-score [9],composite z-score [10],composite z-score [11],z-score [12],composite z-score [13],composite z-score [14],composite z-score [15],composite z-score [16],composite z-score [17],composite z-score [18],composite z-score [19],composite z-score [20]
CC(CO)N1C(=O)[C@@H]2C3C(=O)OCCC=C[C@H]3OC23C=CCN(c2ccc(Cl)cc2)C(=O)[C@@H]13 (stereo not given in full),1.13 and 1.84,-0.0514 and 0.0818,0.574 and 0.715,0.14 (inactive) and 0.899 (inactive),-1.16 and 0.322,-1.61 and -0.251,-0.911 and -0.867,-1.14 and -0.558,-1.33 and -0.412,0.137 and 0.88,-0.999 and 0.188,-0.229 and -0.964,-0.905 and -1.03,0.136 and 0.0733,1.09 and -0.66,-0.0346 and -0.152,-0.19 and -0.0035,0.0473 and 0.61,-0.236 and 1.7,0.0882 and -0.198
COC(=O)C1=C(C)N(Cc2ccccc2)C2=C3C(=O)N(C)C(=O)[C@@H]3[C@@](O)(C(=O)OC)C(=O)N2[C@@H]1c1ccccc1,-0.0387 and 0.0245,0.0287 and -0.103,-0.282 and -0.486,-0.18 (inactive) and -0.675 (inactive),0.786 and 0.387,0.0745 and 0.608,0.533 and 0.834,0.285 and 0.502,0.103 and 0.211,0.476 and 0.292,-0.517 and 0.0656,-0.0888 and 1.05,0.356 and 0.796,-0.403 and -0.324,-0.668 and -0.691,-0.124 and -0.0735,-0.0035 and -0.16,-0.0705 and -0.272,0.015 and -0.101,0.871 and 0.167
C=CCN(Cc1ccccc1)C(=O)C1N(c2ccc(CCO)cc2)C(=O)C2C(C(=O)O)C3C=CC21O3 (stereo not given),0.808 and 1.9,0.433 and -0.26,1.08 and 1.01,-0.426 (inactive) and -0.139 (inactive),-1.98 and -2.13,-1.13 and -1,-1.69 and -2.44,-3.03 and -1.19,-2.7 and -3.74,-3.78 and -3.04,-0.864 and -3.61,0.677 and 0.514,-2.68 and -3.26,-0.279 and -1.04,0.428 and -0.184,-0.195 and -0.0792,0.149 and -0.0035,-0.152 and 0.784,-0.958 and -1.58,-1.48 and 0.899
CCN1C(=O)[C@H]2[C@H]3[C@H](O)[C@H](O)CC(=NOC)[C@@H]3CC[C@H]2C1=O,0.767,-0.0904,-0.0826,0.302 (inactive),-0.0502,-0.595,0.1,-0.0407,0.179,0.39,-0.524,0.964,0.256,-0.472,-0.266,-0.147,0.13,-0.122,0.262,0.178
CCOC(=O)NN=C1C[C@@H](O)[C@@H](O)[C@@H]2[C@@H]3C(=O)N(Cc4ccc5c(c4)OCO5)C(=O)[C@@H]3CC[C@@H]12,0.0867,-0.0464,-0.331,0.0278 (inactive),0.0364,0.424,0.231,-0.406,0.0071,-0.134,0.431,-0.398,-0.0145,0.257,-0.727,-0.006,-0.0011,-0.252,0.629,0.619
